The list is not random: actives were taken first. Their share in the collection is about 2.2%.
PPC-1+TRAIL kill – kills PPC-1 cancer cells in the presence of TRAIL. PPC-1 cells + TRAIL, ATPLite viability luminescence. cell killing (% activity), % at 4 µM or 5 µM. 220,000 tested, 0.41% active. AID 1443;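 active = cell killing above 50% in the first pass at 4 µM, then a duplicate retest at 5 µM averaging 50% or more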;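 also: plate controls were cells with TRAIL plus DMSO for no effect and medium-only wells lacking cells for full effect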
iPSC survival up – enhancers of human iPSC single-cell survival. hiPSC single-cell survival, ATPlite luminescence; 100% = ROCK inhibitor wells, 0% = DMSO. survival enhancement, % at 20 µM. 360,000 tested, 0.044% active; in the data active = survival enhancement above about 18%;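 also: cells exposed to compounds for 16 hours before the ATP read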
KKLEB cytotox – reduces viability of KKLEB cystic fibrosis airway cells; KKLEB CF airway cells viability, ATPlite luminescence, overnight; active compounds read low; cells stimulated with P. aeruginosa culture filtrate; activity change (cytotoxicity), % at 5 µM; 360,000 tested, 0.36% active;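 active = corrected activity change at or below -50% at 5 µM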
HIF-2a inh – inhibitors of HIF-2a; inhibition, % at 18.8 µM; AID 624352; 786-0 RCC cells HIF-2a reporter, luciferase luminescence, overnight; 360,000 tested, 0.72% active;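 active = inhibition of the luminescence signal of 40% or more relative to plate controls, in a single-dose primary screen at 18.75 µM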
TRAIL sens C8 – sensitizes caspase-8 expressing cells to TRAIL | NB7+C8 cells + TRAIL, ATPlite viability luminescence | inhibition (viability loss, TRAIL sensitization), % at 10 µM | 360,000 tested, 1% active | AID 624354;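 active = compounds causing at least 50% loss of cell viability in the single-dose screen, relative to plate controls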
CF NFkB block – cystic fibrosis NF-kB activation inhibition. KKLEB NF-kB-GFP reporter, PAF-induced, GFP fluorescence overnight. inhibition, % at 5 µM. 360,000 tested, 0.86% active;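 active = at least 50% inhibition at 5 µM, scaled per plate between neutral and stimulator controls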;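 also: PAF is a Pseudomonas aeruginosa culture filtrate used as stimulus; plate controls were PAF-stimulated DMSO wells for no effect and unstimulated DMSO wells for full effect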
Starred values were filed as active, the others as inactive; . = not tested or not shown.

SMILES	PPC-1+TRAIL kill	iPSC survival up	KKLEB cytotox	HIF-2a inh	TRAIL sens C8	CF NFkB block
Cc1ccc(C(=O)Oc2oc(-c3ccccc3)nc2C=Nc2ccc(N(C)C)cc2)cc1	56*	-2	4	-18	32	5
COc1cccc2sc3ccc(C#CC4(O)CCCCC4)cc3c(=O)c12	.	-3	-14	-278	54*	-35
N#Cc1c(/N=C/c2cccs2)sc2c1CCCCC2	-8	-4	-22	-112	54*	-4
Cc1c(CC(=O)NCCC(=O)O)c(=O)oc2cc3oc4c(c3cc12)CCCC4	.	0	-3	17	2	-13
O=C(CONS(=O)(=O)c1ccc(Cl)cc1)NCCNc1ncc(C(F)(F)F)cc1Cl	19	-2	7	14	-3	6
CCn1c(SCC(=O)Nc2nccc(C)n2)nc2ccccc21	11	1	7	-8	8	9
COc1ccc2nc(-c3ccccc3)[nH]c2c1	44	-3	-13	-140	51*	8
CN=c1scc(C)n1/N=C/c1ccc(O)cc1	41	-3	3	-220	39	6
COC(=O)[C@@]12C[C@@H](CC(=O)NCc3cccc4ccccc34)C(=O)N(Cc3ccc4c(c3)OCO4)C1=CCC(C)(C)C2	.	.	.	-42	-11	.
O=C(O)[C@@H]1CCCN1S(=O)(=O)c1cccc2cccnc12	.	1	5	-1	-5	-4
Cc1ccn2cc(-c3ccc(O)c(O)c3)nc2c1	.	-1	-6	-107	76*	5
O=C(CN1CCC(NC(=O)C2CC2)CC1)Nc1cccc(F)c1	.	0	4	20	9	0
Cc1cc(N2CCCCC2)n2ncc(-c3ccc(Cl)cc3)c2n1	9	1	-18	-170	18	13
C/C(=N\NC(=O)c1ccc(CSc2nc(C)cc(C)n2)cc1)c1ccco1	9	-1	-95*	11	1	90*
O=C(O)CCCN1C(=O)/C(=C\c2ccco2)SC1=S	2	3	0	55*	-2	4
CN(C)CCN(C(=O)c1ccc2ccccc2c1)c1nc2cc3c(cc2s1)OCO3	.	19*	-6	-46	-7	-1
Cc1cccc(OCC(=O)N(Cc2ccccc2)c2c(N)n(Cc3ccccc3)c(=O)[nH]c2=O)c1	.	0	2	14	2	-9
O=C(NC1CCCC1)C(c1ccccc1)N(Cc1ccccc1)C(=O)c1csnn1 (centres undefined)	.	0	-11	23	5	12
CCc1noc(C)c1C(=O)Nc1sc(C(=O)N(C)C)c(C)c1C#N	.	0	-8	12	-13	16
Cc1occc1C(=O)O/N=C(\N)c1ccc(Cl)cc1	24	0	6	-171	87*	-5
Cc1ccc(C(=O)Nc2ccc(Cl)cc2C)c(Cl)c1	44	0	-17	-311	55*	-13
Cc1cccc(NC(=O)c2cnc3sccn3c2=O)c1	44	-2	0	-63	35	-16
CCCCCN(C(=O)CCC(=O)OCc1ccc(C(C)(C)C)cc1)c1c(N)n(CCCC)c(=O)[nH]c1=O	.	0	-7	19	-5	37
CC(C)CN1CCN(C(=O)CCc2nnc(Cc3c[nH]c4ccccc34)o2)[C@@H](C)C1=O	.	1	-11	-41	8	10
CN1CCN(C2=C(Cl)C(=O)c3ccccc3C2=O)CC1	.	-3	-3	12	49	34
SMILES	PPC-1+TRAIL kill	iPSC survival up	KKLEB cytotox	HIF-2a inh	TRAIL sens C8	CF NFkB block
Nc1ccc(C(=O)NN2C(=O)[C@H](Cl)C2c2ccc(Cl)cc2)cc1 (some centres undefined)	.	-4	-79*	11	95*	91*
Oc1c(Cl)cc(Cl)cc1/C=N/NC(=S)NC1CC2C=CC1C2 (centres undefined)	9	-1	-72*	-6	5	50*
O=c1ccc(=O)n(-c2ccccc2)[nH]1	-2	0	-8	9	8	-1
Cc1ccccc1Nc1cc2ccccc2c(=O)[nH]1	21	6	-7	-7	88*	26
C/C(Cn1nnc([N+](=O)[O-])n1)=N\NC(=O)c1ccc(O)cc1	14	-1	8	2	57*	5
CN(C(=O)c1ccccc1)c1nc2ccccc2s1	49	-3	-12	-196	72*	-18
O=C(c1cccs1)c1no[n+]([O-])c1C(=O)c1cccs1	13	1	-94*	63*	92*	93*
COC(=O)c1cc(NC(=O)c2cccs2)ccc1N1CCOCC1	.	0	0	14	-7	11
CN(C)S(=O)(=O)c1cccc(-c2nn(-c3ccccc3)cc2/C=C2\SC(=S)NC2=O)c1	3	-1	-17	0	20	53*
CCOc1ccc(S(=O)(=O)n2nc(C)cc2C)cc1	.	0	2	19	2	-3
COc1ccccc1Cc1c(-c2ccc(C)cc2)nc2c(C)cc(Br)cn12	.	10	-25	-18	9	28
CSc1cc(-c2ccc(Cl)cc2)n(Cc2ccccc2)c(=O)c1C#N	15	-1	-54*	11	75*	70*
COc1cc(C(=O)N/N=C/c2sccc2C)cc(OC)c1OC	2	-1	-10	20	6	52*
COc1ccccc1C=NN=C(NN=Cc1ccccc1OC)NN=Cc1ccccc1OC	.	0	-4	-147	69*	34
CCOc1ccc(C(=O)CCC(=O)N(CC)CC(=O)NCc2ccc(Cl)cc2)cc1	.	1	-17	-13	-4	3
CCCCNC(=O)c1ccc2c(c1)C(=O)N(Cc1ccncc1)C2=O	.	0	15	6	4	-5
CC1=NN(c2nc3ccccc3[nH]2)C(=O)C1Cc1ccccc1 (centres undefined)	6	-1	-52*	-104	37	51*
CN(Cc1ccccc1)C(=O)c1ccc(Nc2nc(C(N)Cc3ccc(C(F)(F)F)cc3)cs2)nc1 (centres undefined)	.	-1	-20	-5	93*	29
O=C(Nc1nnc(-c2cc(Cl)ccc2Cl)o1)c1ccco1	.	0	1	-45	52*	-30
C=Cc1ccc(Cn2c(C)c(C(=O)NCc3cccc(C(F)(F)F)c3)sc2=O)cc1	.	-1	-9	1	51*	-20
COc1ccc(-c2cc(C(=O)c3c(N)n(C)c(=O)n(C)c3=O)c3ccccc3n2)cc1	77*	-1	-38	-212	81*	-10
CNC(=S)N(C)/N=C1/C(=O)N(Cc2c(Cl)cccc2Cl)c2ccccc21	.	-1	12	11	32	23
CC(=O)C12CCCCC1CC1[C@@H]3CC(C)C4=CC(=O)CC[C@]4(C)C3CC[C@@]12C (some centres undefined)	.	0	2	7	14	28
Nc1c2c(nc3sc4c(c13)CCCC4)-c1ccccc1CC2	42	-1	-34	-276	66*	-10
CCOC(=O)C1CCCN(S(=O)(=O)CCNC(=O)c2ccc3c(c2)OCO3)C1 (centres undefined)	.	0	-7	13	8	-4

Source: PubChem (Sanford-Burnham Center for Chemical Genomics)
